# Measurements from PubChem BioAssay AID624405 (Broad Institute, 2012).
# The campaign covered roughly 1,900 compounds. About 250 (13%) were called active. Inconclusive results (about 4%) are left out.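 Rule for the calls: active = fitted curve reaches 40% rescue activity at or below the top valid dose, in every test run; inconclusive = test runs disagree, some active and some inactive; inactive = every run misses the threshold or moves the wrong way.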 Only a sample is shown. Potency and affinity values are given separately.
# Assay: suppressors of statin myotoxicity in myotubes, dose response, cell-based, C2C12 myotubes, ATP luminescence, cherry pick (AID 624405);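 note: myotubes are challenged with simvastatin at 10 µM to lower ATP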
# Conditions: C2C12 myotubes + simvastatin, 48 h, scaled: DMSO wells 0, geranylgeraniol wells 100; series mostly up to 19.5 µM; rescue activity (ATP increase): at the top concentration
row,SMILES,rescue activity (ATP increase)
1,Cc1cc(NC(=O)COC(=O)C2CCN(S(=O)(=O)c3c(Cl)cccc3Cl)CC2)no1,26.2% (inactive)
2,N#Cc1ccc(-c2nnnn2-c2ccc3c(c2)OCO3)cc1,6.82% (inactive)
3,COC(=O)c1ccccc1NC(=O)c1ccccc1OC,-9.52% (inactive)
4,COc1ccccc1N(CC(=O)Nc1ccc2c(c1)OCCO2)S(C)(=O)=O,5.49% (inactive)
5,Cc1noc(C)c1S(=O)(=O)N1CCC(C(=O)N2CCN(c3ccccc3Cl)CC2)CC1,7.83% (inactive)
6,C[C@@H]1CCCCO[C@H](CN(C)CC2CCCCC2)[C@@H](C)CN([C@H](C)CO)C(=O)c2cc(NC(=O)CCCN(C)C)ccc2O1,2.27% (inactive)
7,C[C@@H]1CN([C@@H](C)CO)C(=O)c2cc(C3=CCCCC3)cnc2O[C@@H]1CN(C)C(=O)C1CCOCC1,16.4% (inactive)
8,O=C(COC(=O)CNC(=O)c1ccc(Br)o1)Nc1ccc2c(c1)OCCO2,20.8% (inactive)
9,COc1ccc(C(=O)N2CCN(C(=O)c3cc(OC)c(OC)c(OC)c3)CC2)cc1,-13.4% (inactive)
10,COc1ccc(C(=O)N2CCc3cc(OC)c(OC)cc3C2)cc1OC,14.1% (inactive)
11,N#Cc1cc2c(nc1SCC(=O)N1CCCCC1)CCCCC2,7.11% (inactive)
12,CC(C)(C)C(=O)Nc1ccccc1N1CCN(C(=O)c2ccc(Cl)cc2)CC1,47.4% (inactive)
13,C[C@H](CO)N1C[C@H](C)[C@@H](CN(C)Cc2ccc(Cl)c(Cl)c2)Oc2ccc(NC(=O)c3ccncc3)cc2CC1=O,24.4% (inactive)
14,C[C@@H]1CN([C@H](C)CO)C(=O)Cc2cc(NC(=O)Cc3cn(C)c4ccccc34)ccc2O[C@@H]1CN(C)Cc1ccc(Cl)c(Cl)c1,28.1% (inactive)
15,C[C@@H]1CN([C@@H](C)CO)C(=O)Cc2cc(NC(=O)C3CCCCC3)ccc2O[C@H]1CN(C)Cc1ccc(-c2ccccc2)cc1,38.7% (inactive)
16,C[C@@H]1CN([C@@H](C)CO)C(=O)c2cc(NC(=O)C3CCCCC3)ccc2O[C@@H]1CN(C)Cc1ccc(Cl)c(Cl)c1,-5.83% [at 21 µM] (inactive)
17,C[C@@H]1CN([C@H](C)CO)C(=O)Cc2cc(NC(=O)Nc3ccc(F)cc3)ccc2O[C@H]1CN(C)Cc1ccc(Cl)c(Cl)c1,21.5% [at 21 µM] (inactive)
18,C[C@H](CO)N1C[C@H](C)[C@@H](CN(C)Cc2ccc(Cl)c(Cl)c2)Oc2ccc(NC(=O)NC3CCCCC3)cc2CC1=O,17.5% (inactive)
19,C[C@@H]1CN([C@H](C)CO)C(=O)c2cc(NC(=O)C3CCCCC3)ccc2O[C@H]1CN(C)Cc1ccc(Cl)c(Cl)c1,-1.86% [at 21 µM] (inactive)
20,C[C@H]1CN([C@@H](C)CO)C(=O)Cc2cc(NC(=O)Cc3cn(C)c4ccccc34)ccc2O[C@@H]1CN(C)Cc1ccc(Cl)c(Cl)c1,28.9% (inactive)
21,COc1ccc(S(=O)(=O)Nc2ccc3c(c2)C(=O)N([C@@H](C)CO)C[C@H](C)[C@@H](CN(C)S(=O)(=O)c2ccc(F)cc2)OCCCC[C@@H](C)O3)cc1,17.1% (inactive)
22,C[C@@H]1CCCCO[C@H](CN(C)C(=O)Nc2cccc3ccccc23)[C@H](C)CN([C@@H](C)CO)C(=O)c2cc(NC(=O)Nc3ccc4c(c3)OCO4)ccc2O1,16.8% (inactive)
23,COc1cccc(S(=O)(=O)N(C)C[C@@H]2Oc3ncc(C#CCC(C)C)cc3C(=O)N([C@@H](C)CO)C[C@H]2C)c1,4.75% (inactive)
24,CC(=O)Nc1cc(-c2nn(C)c(=O)c3ccccc23)ccc1N1CCOCC1,33.7% (inactive)
25,C[C@@H]1CCCCO[C@H](CN(C)C(=O)C2CCCCC2)[C@H](C)CN([C@H](C)CO)C(=O)c2cc(NS(=O)(=O)c3ccccc3)ccc2O1,26.7% (inactive)

row,SMILES,rescue activity (ATP increase)
1,COc1ccc(CC(=O)Nc2ccc(-c3cn4ccccc4n3)cc2)cc1,-1.98% (inactive)
2,C[C@@H]1CN([C@@H](C)CO)C(=O)Cc2cc(NC(=O)C3CCCCC3)ccc2O[C@H]1CN(C)Cc1ccc(Oc2ccccc2)cc1,17.8% (inactive)
3,C[C@@H]1CN([C@@H](C)CO)C(=O)Cc2cc(NC(=O)C3CC3)ccc2O[C@H]1CN(C)Cc1ccc(Oc2ccccc2)cc1,26.8% (inactive)
4,CCCCNc1ncnc2c1cnn2Cc1ccc(Cl)cc1,-49% (inactive)
5,COCCCn1c(SCC(=O)NCc2ccco2)nc2sc3c(c2c1=O)CCC3,29.6% (inactive)
6,O=C(CCn1c(SCC(=O)NCc2ccco2)nc2ccccc2c1=O)NCCc1ccccc1,38.7% (inactive)
7,COc1ccc(OCC(=O)Nc2nnc(S(=O)(=O)N3CCCCCC3)s2)cc1,-8.53% (inactive)
8,Cc1cnc(C(=O)Nc2nccs2)cn1,-34% (inactive)
9,CCN(CC)S(=O)(=O)c1cccc(-c2nnc(SCC(=O)NCCC3=CCCCC3)n2N)c1,5.05% (inactive)
10,CCN(C(C)=O)c1cccc2ccccc12,-3.21% (inactive)
11,CCC1CCCCN1S(=O)(=O)c1ccc(NC(=O)C2CCN(C(=O)c3ccco3)CC2)cc1 (stereo not given),-13.4% (inactive)
12,CCC(C)NS(=O)(=O)c1ccc(NC(=O)C2CCN(C(=O)c3ccco3)CC2)cc1 (stereo not given),-1.8% (inactive)
13,CC1CCCN(S(=O)(=O)c2ccc(NC(=O)C3CCN(C(=O)c4ccco4)CC3)cc2)C1 (stereo not given),10.1% (inactive)
14,CC1CCN(S(=O)(=O)c2ccc(NC(=O)c3ccco3)cc2)CC1,3.41% (inactive)
15,C[C@@H]1CCCCO[C@@H](CN(C)C(=O)Nc2cccc3ccccc23)[C@H](C)CN([C@H](C)CO)C(=O)c2cc(NC(=O)c3ccncc3)ccc2O1,32.2% (inactive)
16,C[C@H]1CN([C@@H](C)CO)S(=O)(=O)c2ccc(-c3ccc(C(=O)N(C)C)cc3)cc2O[C@@H]1CN(C)C(=O)Cc1ccccn1,32.9% (inactive)
17,CCOc1ncnc2c1[nH]c1ccccc12,13.5% (inactive)
18,COc1ccc(CN(C)C[C@@H]2Oc3ccc(NC(=O)CCC(F)(F)F)cc3CC(=O)N([C@H](C)CO)C[C@H]2C)cc1,27.9% [at 21 µM] (inactive)
19,COc1ccc(S(=O)(=O)Nc2ccc3c(c2)C(=O)N([C@H](C)CO)C[C@H](C)[C@@H](CN(C)S(=O)(=O)c2ccc(F)cc2)OCCCC[C@@H](C)O3)cc1,25.5% (inactive)
20,O=C(O)CCC(=O)OCC1CCCCC1,-4.14% (inactive)
21,CC(C)NC(=O)Cn1c(=O)n(CC(=O)N2CCCCC2)c(=O)c2sccc21,-3.24% (inactive)
22,C[C@H]1CN([C@@H](C)CO)C(=O)c2cc(C#CC3CC3)cnc2O[C@@H]1CN(C)S(C)(=O)=O,2.75% (inactive)
23,C[C@@H]1CN([C@H](C)CO)C(=O)c2cc(NS(C)(=O)=O)ccc2O[C@@H](C)CCCCO[C@@H]1CN(C)S(=O)(=O)c1ccc(Cl)cc1,15.7% (inactive)
24,O=c1c2c([nH]c3ccc(Br)cc13)CCCC2,-17.7% (inactive)
25,O=C(CCn1cccc1)NC1CCCc2ccccc21 (stereo not given),9.33% (inactive)
